# Screening data from PubChem BioAssay.
# S2 tox – Viability Counterscreen for Primary qHTS for Inhibitors of ATXN expression. AID 651635, 2014. S2 cells (HEK-293 line with an ATXN2-luciferase reporter) viability, CellTiter-Fluor protease fluorescence, 24 h. 400,000 compounds, 0.49% hits. Potency, µM (titrated, usually from 56.7 µM), most hits filed as cytotoxic; also: potency is read from the fitted curve at half-maximal effect; nearly all actives have a fitted effect of over 40% in size
# ATXN2 expr inh – Primary qHTS for Inhibitors of ATXN expression | HEK-293 ATXN2-luciferase reporter, luminescence, 24 h | Potency, µM (series often up to 57 µM), inactives show at the top dose activity change, negative = inhibition, actives largely listed as inhibitors | 360,000 compounds, 0.72% hits; also: potency is read from the fitted curve at half-maximal effect; % is scaled to controls: 0 for no effect and ±100 for the full control effect; nearly all actives have a fitted effect of over 55% in size
#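 qHTS (up to 57 uM final) was run with 24 h compound exposure of reporter cells at 37 °C. Each well was multiplexed: SteadyGlo luminescence measured ATXN2-luciferase expression after a fluorogenic Gly-Phe-AFC viability readout (25 uM final).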
# D3 antag – qHTS of D3 Dopamine Receptor Antagonist: qHTS. D(3) dopamine receptor (Homo sapiens), P35462. D3R cells, DiscoveRx beta-arrestin luminescence, antagonist mode; active compounds read low. max response, negative = inhibition, %. 360,000 compounds, 2.5% hits; in the data active = max response below about -50%; inconclusive = no clear call, values can overlap the other calls; also: % is scaled to controls: 0 for no effect and ±100 for the full control effect
# Target sequence (P35462 whole entry, looked up): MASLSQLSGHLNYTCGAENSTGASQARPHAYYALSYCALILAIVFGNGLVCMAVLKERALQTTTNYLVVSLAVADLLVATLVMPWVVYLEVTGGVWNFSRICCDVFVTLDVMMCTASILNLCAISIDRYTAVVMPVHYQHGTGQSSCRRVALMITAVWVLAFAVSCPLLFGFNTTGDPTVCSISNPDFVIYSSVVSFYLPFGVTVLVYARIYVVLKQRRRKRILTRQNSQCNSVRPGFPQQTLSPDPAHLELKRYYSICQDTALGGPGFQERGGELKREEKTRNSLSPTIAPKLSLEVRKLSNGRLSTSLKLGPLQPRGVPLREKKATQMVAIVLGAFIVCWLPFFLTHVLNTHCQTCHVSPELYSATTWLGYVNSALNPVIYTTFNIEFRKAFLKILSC
#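 Cells plated overnight at 1500 cells/well, then exposed to library compounds with dopamine controls for 90 minutes at 37 degrees C. DiscoveRx reagent added for 30–60 minutes at room temperature; luminescence read, quantitative HTS format.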
# HepG2 tox – qHTS for Inhibitors of TGF-b: Cytotox Counterscreen | HepG2 CAGA-GFP viability, ATP luminescence, 18 h | Potency, µM (series often up to 46.1 µM), inactives show at the top dose activity change, negative = cytotoxicity, most hits filed as cytotoxic | 410,000 compounds, 0.76% hits | AID 588856, 2011; also: potency is read from the fitted curve at half-maximal effect
#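 HepG2 CAGA-GFP cells (1000/well, DMEM with 1% FBS) received compound, then TGF-beta at 500 pg/mL final, and were incubated 18 hours at 37 degrees C. Viability was read by CellTiter-Glo luminescence. Media-only wells were set as complete cell-killing and DMSO as no toxicity.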
# TGFb inhibitor – qHTS for Inhibitors of TGF-b | HepG2 CAGA-GFP TGF-b/SMAD3 reporter, GFP fluorescence, 18 h; TGF-beta stimulated, 500 pg/mL final | Potency, µM (highest dose often 46.1 µM), without a hit: at the top dose activity, negative = inhibition, most hits filed as inhibitors | 410,000 compounds, 1.2% hits | AID 588855, 2011; also: potency is read from the fitted curve at half-maximal effect; % is scaled to controls: 0 for no effect and ±100 for the full control effect; nearly all actives have a fitted effect of over 65% in size
#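 Smad-responsive CAGA-GFP expression was quantified in HEPG2 cells exposed to compounds and 500 pg/mL final TGF-beta for 18 h at 37 degrees C; unstimulated wells defined full inhibition.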
# D3 ag – qHTS of D3 Dopamine Receptor Agonist: qHTS. D(3) dopamine receptor (Homo sapiens), P35462. D3R DiscoveRx beta-arrestin cells, luminescence, 90 min. max activation, %. 410,000 compounds, 0.58% hits. AID 652048, 2013; in the data active = max activation above about 30%; also: 0% is about no effect
#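 Agonist-mode cell screen: cells plated at 1500/well and incubated overnight at 37 °C, then exposed to library compounds for 90 min at 37 °C. Detection reagent was added for 30–60 min at room temperature, and luminescence was read.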
# Numbers without * were called inactive; i = inactive; ? = inconclusive; · = no result shown. Shown are actives, neighbours in structure and some others; about 4.7% of the full set was active somewhere. Unless noted, calls follow the shape of the dose curve; as a rule, active = well fitted curve in the direction sought with a large enough effect; inconclusive = small, poorly fitted or top-dose-only effect, or another doubt; inactive = no such curve, though single readings can be large; an effect the other way counts as inactive or inconclusive.
SMILES,S2 tox,ATXN2 expr inh,D3 antag,HepG2 tox,TGFb inhibitor,D3 ag
CC(NC(=O)C1CCN(C(=O)c2ccc(-n3ccc4ccccc43)s2)CC1)c1ccccc1 (configuration not stated),·,·,·,-24%,?,2
Cc1nc2cc(NC(=O)[C@@H]3C[C@@H](Sc4ccccn4)CN3Cc3cccc(Cl)c3)ccc2s1,i,·,·,·,·,·
CCc1nn(CC(=O)NCC(C)c2ccccc2)c(=O)c2cc3c(OC)cccc3n12 (configuration not stated),i,-3%,·,-19%,-19%,-8
Cc1ccc(OCC(=O)Nc2ccc3nc(SCC(=O)N4CCOCC4)sc3c2)cc1,·,·,·,-26%,0%,7
COc1cc(OC)c(/C=C/c2cc3c4ccccc4ccc3[n+](C)c2)c(OC)c1,·,·,·,-20%,-4%,·
CCN1CCCC1CNC(=O)c1cc(N)ccc1OC (configuration not stated),i,0%,-52*,19%,-2%,-16
COc1ccc(CCNC(=O)CSc2ccc3ccccc3c2)cc1OC,i,-9%,12,13%,-1%,-23
O=C(/C=C/c1ccccc1)CCN1CCCCC1,?,?,-88*,20µM*,11µM*,-21
COc1ccc(-c2csc(N(CCCN(C)C)C(=O)c3cccs3)n2)cc1,?,-31%,-58*,10µM*,-23%,-51
Cc1ccc2c(CN3CCC(C)CC3)cc(=O)oc2c1,i,52%,-61*,-13%,1%,-34
Cc1c(Cl)cccc1NC(=O)c1cc(-c2cccc(Cl)c2)on1,i,-10%,·,-1%,12%,-5
Cc1c(C(=O)NC2CCCCCC2)sc2ncnc(NCC3CCCO3)c12 (configuration not stated),i,·,·,·,·,·
C=CCNc1nc(NCc2cccc(OC)c2)c2sc(-c3ccccc3)cc2n1,?,?,7,11µM*,?,4
O=C(O)c1ccccc1C(=O)Nc1cccc([N+](=O)[O-])c1,i,·,5,6%,16%,4
COc1cc(OC)c(OC)cc1CN1CCCC(C(=O)N2CCCC2)C1 (configuration not stated),i,6%,-12,0%,?,11
Cc1ccc(NS(=O)(=O)c2cc([N+](=O)[O-])ccc2NNC(=S)Nc2cccc(Cl)c2)c(C)c1,?,-8%,-73*,-86%,?,-4
COc1ccccc1-c1cc(C(=O)Nc2sc3c(c2C#N)CCC(C)C3)c2ccccc2n1 (configuration not stated),i,-2%,-63*,20%,2%,2
Cc1cc(NC(=S)N(CCN2CCCCC2)Cc2ccco2)ccc1Cl,i,-6%,-24,-26%,-29%,-30
Cc1cccc2sc(NC(=O)CCNS(=O)(=O)c3cccc4nonc34)nc12,i,-4%,13,20µM*,?,-1
O=C(CCN1CCN(c2ccccc2F)CC1)c1ccc(Br)cc1,i,4%,?,16µM*,?,-16
COc1ccc(S(=O)(=O)Nc2cccc3c2O[C@@H](CN(C)Cc2ccc(C(=O)O)cc2)[C@@H](C)CN([C@H](C)CO)C3=O)cc1,i,2%,3,-3%,0%,50*
O=C(Nc1ccccc1Sc1ccccc1)c1cnn2c1NC(=C1CC1)C=C2C(F)F,·,·,·,-15%,-2%,·
